Results as given in PubChem BioAssay (NCATS).
Records with an inconclusive call do not appear. Unmarked numbers belong to inactive results. The source made the active and inactive calls. Calls follow the shape of the dose curve; as a rule, active = well fitted curve in the direction sought with a large enough effect; inconclusive = small, poorly fitted or top-dose-only effect, or another doubt; inactive = no such curve, though single readings can be large; an effect the other way counts as inactive or inconclusive.

Assay: P-glycoprotein substrates identified in KB-3-1 adenocarcinoma cell line, qHTS therapeutic library screen (AID 1346986); also: nearly all actives have a fitted effect of over 60% in size
Details: KB-3-1 parental cells viability, CellTiter-Glo, 72 h; series mostly up to 44.5 µM; activity change, negative = cytotoxicity: at the top concentration
In short: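 Dose-response cytotoxicity, KB-3-1 vs P-gp-high KB-8-5-11, no colchicine in assay medium. Read: CellTiter-Glo at 72 h.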

| Structure (SMILES) | outcome |
| --- | --- |
| C/C1=C\CC[C@H](C)CCO[C@@H]2O[C@H](CO[C@@H]3OC[C@](O)(COC1=O)[C@H]3O)[C@@H](O)[C@H](O)[C@H]2O | inactive [at 17.4 µM] |
| CC(=O)N[C@H]1[C@H](O[C@H]2CC[C@@]3(C)C(CC[C@]4(C)C3CC=C3[C@@H]5CC(C)(C)CC[C@]5(C(=O)OC5OCC(O)C(O)C5O)CC[C@]34C)C2(C)C)O[C@H](COC2OC(C)C(O)C(OC3OC(C)C(O)C(O)C3O)C2O)[C@@H](O)[C@@H]1O (some centres undefined) | inactive [at 9.29 µM] |
| COc1cc(O)c2c(c1)C1=CC(O)C(O)CC1(C)OC2=O (centres undefined) | inactive |
| CC(=O)CC1CCC(C(C)C(=O)OCC(O)CO)O1 (centres undefined) | inactive |

Assay: P-glycoprotein substrates identified in KB-8-5-11 adenocarcinoma cell line, qHTS therapeutic library screen (AID 1346987); also: nearly all actives have a fitted effect of over 65% in size; also: potency is read from the fitted curve at half-maximal effect; as to activity change, negative = cytotoxicity: % is scaled to controls: 0 for no effect and ±100 for the full control effect
Details: KB-8-5-11 (P-gp overexpressing) viability, CellTiter-Glo, 72 h; series mostly up to 44.5 µM; activity change, negative = cytotoxicity: at the top concentration
In short: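 In this qHTS, P-gp-rich KB-8-5-11 cells received library compounds across a concentration range. Viability was quantified by luminescence after 72 h at 37 degree C.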

| Structure (SMILES) | activity change, negative = cytotoxicity | outcome | Potency |
| --- | --- | --- | --- |
| OC/C=C/c1ccc(O[C@@H]2O[C@H](CO)[C@@H](O)[C@H](O)[C@H]2O)cc1 | -0.22% |  |  |
| CC1(C)CCC2(C(=O)OC3OC(CO)C(O)C(O)C3O)CCC3(C)C(=CCC4C5(C)CCC(O)C(C)(C(=O)O)C5CCC43C)C2C1O (centres undefined) | 1.24% [at 17.3 µM] |  |  |
| CC(O)/C=C/C1OC(=O)CC1Nc1ccc(C(=O)O)cc1 (centres undefined) |  | inactive |  |
| CN(C)C/C=C/C(=O)Nc1cccc(C(=O)Nc2ccc(Nc3nccc(-c4cccnc4)n3)cc2)c1 |  | inactive |  |
| C/C1=C\CC[C@H](C)CCO[C@@H]2O[C@H](CO[C@@H]3OC[C@](O)(COC1=O)[C@H]3O)[C@@H](O)[C@H](O)[C@H]2O |  | inactive [at 17.3 µM] |  |
| COc1ccc2[nH]c3c(-c4cccc5ccccc45)nccc3c2c1 |  |  | 920 nM (active) |
| COc1ccc(/C=C/C(=O)O[C@H]2[C@H](O[C@H]3[C@@H]4C=CO[C@@H](O[C@@H]5O[C@H](CO)[C@@H](O)[C@H](O)[C@H]5O)[C@@H]4[C@@]4(CO)O[C@@H]34)O[C@@H](C)[C@H](O)[C@H]2OC(C)=O)cc1 |  | inactive [at 17.3 µM] |  |
| CC(=O)N[C@H]1[C@H](O[C@H]2CC[C@@]3(C)C(CC[C@]4(C)C3CC=C3[C@@H]5CC(C)(C)CC[C@]5(C(=O)OC5OCC(O)C(O)C5O)CC[C@]34C)C2(C)C)O[C@H](COC2OC(C)C(O)C(OC3OC(C)C(O)C(O)C3O)C2O)[C@@H](O)[C@@H]1O (some centres undefined) | 4.96% [at 9.29 µM] |  |  |
| CO/N=C(/C(=O)N[C@@H]1C(=O)N2C(C(=O)O)=C(Cn3ccc(=N)n3CCO)CS[C@H]12)c1csc(N)n1 |  | inactive |  |
| COc1cc2nc(N3CCC(N4CCCCC4)CC3)nc(NC3CCCCCC3)c2cc1OC |  |  | 5170 nM (active) |
| CC1CCC2C(C(=O)O)=COC(O[C@@H]3O[C@H](CO)[C@@H](O)[C@H](O)[C@H]3O)C12 (some centres undefined) | -12.9% |  |  |
| Cc1cccc2c1NC(=O)C2(c1ccc(O)cc1)c1ccc(O)cc1 | -21.4% |  |  |
| Cc1ncc(CCCN(C)C)cc1Nc1ncc2c(n1)-c1ccc(C(F)(F)F)cc1NC(=S)C2 |  |  | 65.1 nM (active) |
| C=CC(C)(O)C(O)CC1C(C)(O)C(O)C(O)C2C(C)(C)CCCC21C (centres undefined) | 3.66% |  |  |
| C=C(C)C1CCC(C)C12CC(O)C1(C)OC1C2OC(=O)C(N)CCC(=O)O (centres undefined) | 8.63% |  |  |
| CC12CCC(OC3OC(CO)C(O)C(OC4OC(CO)C(O)C(O)C4O)C3O)CC1CCC1C2CCC2(C)/C(=C3/COC(=O)C3)CCC12O (centres undefined) | 4.78% [at 17.3 µM] |  |  |
| C=C(C)[C@@H]1CC[C@]2(C)CC[C@]3(C)[C@H](CC[C@@H]4[C@@]5(C)CC[C@@H](O)C(C)(C)[C@@H]5CC[C@]43C)[C@@H]12 | -4.26% [at 17.3 µM] |  |  |
| O=C(O)c1ccc(CN2CCC(CN[C@@H]3C[C@H]3c3ccccc3)CC2)cc1 | -1.3% |  |  |
| COc1cc2ncnc(N3CCC(Oc4cnc5ccccc5n4)C3)c2cc1OC (centres undefined) |  |  | 461 nM (active) |
| COC(=O)N[C@@H](C)CNc1nccc(-c2cn(C(C)C)nc2-c2cc(Cl)cc(NS(C)(=O)=O)c2F)n1 | -17.3% |  |  |
| COc1ccc([C@@]2(O)c3c(ccc(CC=C(C)C)c3O)NC(=O)[C@@H]2OC)cc1 | -21.5% |  |  |
| CC(O)CCC1C(CO[C@@H]2O[C@H](CO)[C@@H](O)[C@H](O)[C@H]2O)CC(O)CC1(C)C (some centres undefined) | 1.67% |  |  |
| O=C1NC(Cc2ccccc2)C(=O)N2CCCC12 (centres undefined) | 2.45% |  |  |
| CC(=O)N[C@H]1[C@H](O[C@H]2CC[C@@]3(C)C(CC[C@]4(C)C3CC=C3C5CC(C)(C)CC[C@]5(C(=O)O)[C@H](O)C[C@]34C)C2(C)C)O[C@H](CO[C@@H]2OC[C@H](O)[C@H](O)[C@H]2O[C@@H]2OC[C@@H](O)[C@H](O)[C@H]2O)[C@@H](O)[C@@H]1O (some centres undefined) | 5.39% [at 9.29 µM] |  |  |
| CC1(C)CC[C@]2(CO[C@@H]3O[C@H](CO)[C@@H](O)[C@H](O)[C@H]3O)[C@@H](O)C[C@]3(C)C(=CCC4[C@@]5(C)CC[C@H](O[C@@H]6O[C@H](CO[C@@H]7O[C@H](CO[C@@H]8OC[C@@H](O)[C@H](O)[C@H]8O)[C@@H](O)[C@H](O)[C@H]7O)[C@@H](O)[C@H](O)[C@H]6O)C(C)(C)C5CC[C@]43C)[C@@H]2C1 (some centres undefined) | 1.76% [at 9.29 µM] |  |  |
